# Counter-ions that a name gives are not always drawn.
# How the values were obtained:
# U-2932 [1] = assay: growth inhibition by drug alone (1 - RLU/untreated control) (fraction); higher = stronger inhibition; conditions: 177Lu-lilotomab satetraxetan 0 ug/ml
# Outline: (§1)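 Compound doses on the pre-printed Selleck Cambridge Cancer Compound library plates were 10/100 nM for RIVA cells and 10/1,000 nM for U-2932 cells, seeded at 3,000 cells/well. Before seeding, cells were washed after 18 h with or without a radiolabelled anti-CD37 antibody conjugate (~600 MBq/mg; 0.5 µg/ml RIVA, 1 µg/ml U-2932). Growth inhibition was derived from RealTime-Glo luminescence relative to untreated no-drug control wells. Readings were taken daily starting on day 3, each after 1 h at 37°C, and each well's RLU was divided by the mean of 48 such wells per plate and subtracted from 1.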
# RIVA [2] = assay: as above; conditions: 177Lu-lilotomab satetraxetan 0 ug/ml
# Outline: as §1
# U-2932 [3] = assay: growth inhibition by drug plus 177Lu-lilotomab satetraxetan (1 - RLU/untreated control) (fraction); higher = stronger inhibition; conditions: 177Lu-lilotomab satetraxetan 1 ug/ml
# Outline: as §1
# RIVA [4] = assay: as above; conditions: 177Lu-lilotomab satetraxetan 0.5 ug/ml
# Outline: as §1
SMILES,"growth inhibition by drug alone (U-2932 [1]; 10 nM, time (day): 3)","growth inhibition by drug alone (U-2932 [1]; 10 nM, time (day): 4)","growth inhibition by drug alone (U-2932 [1]; 10 nM, time (day): 5)","growth inhibition by drug alone (U-2932 [1]; 10 nM, time (day): 6)","growth inhibition by drug alone (U-2932 [1]; 1000 nM, time (day): 3)","growth inhibition by drug alone (U-2932 [1]; 1000 nM, time (day): 4)","growth inhibition by drug alone (U-2932 [1]; 1000 nM, time (day): 5)","growth inhibition by drug alone (U-2932 [1]; 1000 nM, time (day): 6)","growth inhibition by drug alone (RIVA [2]; 10 nM, time (day): 3)","growth inhibition by drug alone (RIVA [2]; 10 nM, time (day): 4)","growth inhibition by drug alone (RIVA [2]; 10 nM, time (day): 5)","growth inhibition by drug alone (RIVA [2]; 10 nM, time (day): 6)","growth inhibition by drug alone (RIVA [2]; 100 nM, time (day): 3)","growth inhibition by drug alone (RIVA [2]; 100 nM, time (day): 4)","growth inhibition by drug alone (RIVA [2]; 100 nM, time (day): 5)","growth inhibition by drug alone (RIVA [2]; 100 nM, time (day): 6)","growth inhibition by drug plus 177Lu-lilotomab satetraxetan (U-2932 [3]; 10 nM, time (day): 3)","growth inhibition by drug plus 177Lu-lilotomab satetraxetan (U-2932 [3]; 10 nM, time (day): 4)","growth inhibition by drug plus 177Lu-lilotomab satetraxetan (U-2932 [3]; 10 nM, time (day): 5)","growth inhibition by drug plus 177Lu-lilotomab satetraxetan (U-2932 [3]; 10 nM, time (day): 6)","growth inhibition by drug plus 177Lu-lilotomab satetraxetan (U-2932 [3]; 1000 nM, time (day): 3)","growth inhibition by drug plus 177Lu-lilotomab satetraxetan (U-2932 [3]; 1000 nM, time (day): 4)","growth inhibition by drug plus 177Lu-lilotomab satetraxetan (U-2932 [3]; 1000 nM, time (day): 5)","growth inhibition by drug plus 177Lu-lilotomab satetraxetan (U-2932 [3]; 1000 nM, time (day): 6)","growth inhibition by drug plus 177Lu-lilotomab satetraxetan (RIVA [4]; 10 nM, time (day): 3)","growth inhibition by drug plus 177Lu-lilotomab satetraxetan (RIVA [4]; 10 nM, time (day): 4)","growth inhibition by drug plus 177Lu-lilotomab satetraxetan (RIVA [4]; 10 nM, time (day): 5)","growth inhibition by drug plus 177Lu-lilotomab satetraxetan (RIVA [4]; 10 nM, time (day): 6)","growth inhibition by drug plus 177Lu-lilotomab satetraxetan (RIVA [4]; 100 nM, time (day): 3)","growth inhibition by drug plus 177Lu-lilotomab satetraxetan (RIVA [4]; 100 nM, time (day): 4)","growth inhibition by drug plus 177Lu-lilotomab satetraxetan (RIVA [4]; 100 nM, time (day): 5)","growth inhibition by drug plus 177Lu-lilotomab satetraxetan (RIVA [4]; 100 nM, time (day): 6)"
CNNCc1ccc(C(=O)NC(C)C)cc1 [Procarbazine hydrochloride (Matulane)],0.123,0.0702,-0.0853,-0.113,0.0616,0.0673,0.00725,-0.144,0.0732,0.0412,0.0155,-0.0516,-0.184,-0.167,-0.142,-0.189,0.0466,0.103,0.15,0.195,0.0453,0.108,0.126,0.177,0.542,0.584,0.596,0.607,0.494,0.553,0.563,0.554
CNC(=O)c1ccc(N2C(=S)N(c3ccc(C#N)c(C(F)(F)F)c3)C(=O)C2(C)C)cc1F [MDV3100 (Enzalutamide)],0.0921,0.0374,-0.126,-0.107,0.019,0.0335,-0.0413,-0.0245,0.0909,0.0471,0.0315,-0.246,-0.0634,-0.143,-0.144,-0.21,0.0217,0.0789,0.128,0.16,0.0172,0.0892,0.116,0.182,0.559,0.587,0.59,0.602,0.519,0.555,0.553,0.556
CCOc1cc2ncc(C#N)c(Nc3ccc(OCc4ccccn4)c(Cl)c3)c2cc1NC(=O)/C=C/CN(C)C [Neratinib (HKI-272)],-0.0556,-0.0442,-0.0146,0.0157,-0.0267,-0.00012,-0.0352,-0.0269,-0.145,-0.144,-0.165,-0.233,-0.0145,-0.0628,-0.098,-0.14,-0.0172,-0.00319,0.0327,0.194,-0.0673,0.003,0.00224,0.0815,0.358,0.498,0.529,0.541,0.367,0.422,0.425,0.419
Cc1[nH]c2ccccc2c1CCNCc1ccc(/C=C/C(=O)NO)cc1 [Panobinostat],0.545,0.448,0.353,0.31,0.98,0.982,0.982,0.983,0.637,0.535,0.447,0.328,0.977,0.977,0.975,0.975,0.585,0.524,0.461,0.445,0.979,0.981,0.983,0.986,0.93,0.93,0.939,0.944,0.987,0.988,0.988,0.987
CN1CCN(c2nc(C3=C(c4c[nH]c5ccccc45)C(=O)NC3=O)c3ccccc3n2)CC1 [Sotrastaurin (AEB071)],0.186,0.158,0.0846,0.122,0.463,0.616,0.696,0.756,0.214,0.132,0.0773,-0.121,0.163,0.124,0.0507,-0.0643,0.109,0.131,0.175,0.293,0.572,0.709,0.75,0.788,0.535,0.604,0.626,0.628,0.584,0.609,0.607,0.591
CC(C)(C)c1[nH]cnc1/C=c1\[nH]c(=O)/c(=C/c2ccccc2)[nH]c1=O [NPI-2358 (Plinabulin)],0.142,0.0848,0.0507,-0.0221,0.964,0.971,0.974,0.98,0.00478,-0.0503,-0.112,-0.272,0.941,0.953,0.959,0.963,0.0693,0.123,0.165,0.213,0.968,0.975,0.98,0.984,0.505,0.546,0.548,0.574,0.955,0.967,0.972,0.976
CS(=O)(=O)N1CCN(Cc2cc3nc(-c4cccc5[nH]ncc45)nc(N4CCOCC4)c3s2)CC1,-0.0712,-0.0515,-0.0456,0.0469,0.69,0.786,0.802,0.82,-0.0821,-0.12,-0.138,-0.212,0.604,0.409,0.327,0.221,-0.0212,-0.0112,0.0169,0.184,0.81,0.875,0.897,0.913,0.351,0.467,0.488,0.493,0.532,0.5,0.486,0.45
